Screens deposited in PubChem BioAssay by Broad Institute.
Most compounds without a hit are left out; they make up all but 2.2% or so of the library.
LGR2 antag: Drosophila LGR2 receptor signaling inhibition; HEK293 LGR2, CRE-luciferase, bursicon-stimulated, 4 h; inhibition, % at 9.99 µM; hit rate 0.35% among 380,000; AID 720647;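 active means drop in luminescence signal, shown as inhibition above about 50% in the replicate tests, limit read from the data, passing the limit was not always enough; inconclusive means probably only some replicates passing the limit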;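 further: agonist challenge used bursicon conditioned medium at about half maximal strength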
PAX8 inh HTS: lowers PAX8-driven luciferase in RMG-I cells; inhibition, % at 12.6 µM; RMG-I TPO-luciferase reporter, SteadyGlo, 24 h; hit rate 1.2% among 360,000;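 active means mean replicate inhibition at least 60% with every replicate also reaching 60%; inconclusive means only one of the two criteria is met; inactive means mean below 60% and not all replicates reaching 60%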;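 further: luciferase light reporting Pax8 driven TPO promoter activity; plate controls were median of neutral control wells for no effect and mitoxantrone controls for full effect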
EWS-Fli inh: blocks EWS/Fli oncoprotein-driven transcription; A673 NR0B1-luciferase reporter, viability-normalised; inhibition, % at 12.6 µM; hit rate 0.67% among 350,000; AID 651661;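 active means mean inhibition of at least 50% after viability correction, with every replicate also passing that limit; inconclusive means mean reaches 50% but only one of two replicates passes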;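 further: firefly luciferase signal divided by Alamar Blue viability fluorescence both relative to DMSO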
EBV LMP1 NFkB: Epstein-Barr LMP1 NF-kappaB reporter inhibition | inhibition, % at 12.5 µM | hit rate 0.69% among 350,000 | AID 504558 | LMP1-induced NF-kappaB luciferase reporter cells, luminescence; in the data active means inhibition above about 41%; inconclusive means no clear call, values can overlap the other calls;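 further: 0% = neutral control wells and 100% = reference inhibitor control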
MITF TRPM1 inh: MITF TRPM1 promoter inhibition in SK-MEL-5 cells. SK-MEL-5 TRPM1 promoter luciferase, 24 h. inhibition, % at 12.5 µM. hit rate 0.83% among 330,000. AID 488899;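 active means mean inhibition across replicates of 60% or more, whatever share of single replicates reaches that level; inconclusive means some that reach 60%, reason not given; inactive means mean inhibition across replicates below 60%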
Shn3 inh set2: reduces Shn3 3'UTR luciferase signal in osteoblasts; Clone20 osteoblast Shn3 3'UTR firefly luciferase, 24 h; inhibition, % at 12.5 µM; hit rate 0.52% among 360,000; AID 588674;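 active means mean inhibition of at least 75% with every replicate also reaching 75%; inconclusive means mean inhibition at least 75% but some replicate below; inactive means mean inhibition below 75%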;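 further: 0% = median of neutral control wells and 100% = pilot-screen positive control compound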
Numbers without * were called inactive; ? = inconclusive; · = no result given.

SMILES	LGR2 antag	PAX8 inh HTS	EWS-Fli inh	EBV LMP1 NFkB	MITF TRPM1 inh	Shn3 inh set2
Clc1ccc2ccc3cccnc3c2n1	-5	-36	3	0	-5	36
C=CCn1c(=O)c2ccccc2n2c(SC(C)C(N)=O)nnc12 (stereo unspecified)	14	5	4	2	-19	-1
CCCNC(=O)C[C@H]1C[C@@H]2c3cc(NC(=O)Nc4ccc(F)cc4)ccc3O[C@@H]2[C@@H](CO)O1	4	23	0	·	·	·
O=C(N/N=C(\c1ccccc1)c1ccccn1)c1ccccc1Cl	13	72*	·	24	59	95*
C[C@@H]1CCCCO[C@H](CN(C)CC2CCCCC2)[C@@H](C)CN([C@H](C)CO)C(=O)c2cc(NC(=O)Nc3ccc(C(F)(F)F)cc3)ccc2O1	0	-23	-1	·	·	·
C[C@H]1CN([C@@H](C)CO)C(=O)c2cccc(NC(=O)NC3CCCCC3)c2O[C@@H]1CN(C)S(=O)(=O)c1ccc(Cl)cc1	-20	-1	14	·	·	·
Cn1c(SCC(=O)N/N=C/c2cc([N+](=O)[O-])ccc2O)nnc1-c1ccccc1	7	-5	2	18	5	·
Cn1nc(C(C)(C)C)cc1C(=O)NCc1ccc2c(c1)OCO2	15	32	·	37	16	90*
O=C(C[C@@H]1CC[C@H]2[C@@H](COC[C@H](O)CN2Cc2ccc(Oc3ccccc3)cc2)O1)N1CCc2ccccc2C1	·	106*	31	·	·	·
CC(C)CN(C(=O)COC(=O)c1ccc([N+](=O)[O-])s1)c1c(N)n(Cc2ccccc2)c(=O)[nH]c1=O	2	-2	-3	8	60*	4
CCC(NC(=O)Nc1ccc(O)cc1)(C(F)(F)F)C(F)(F)F	·	·	·	-5	8	6
N#Cc1cccc(-c2ccc3c(c2)[C@H]2[C@H](CCN2C(=O)C2CCCCC2)[C@H](CO)N3)c1	12	66*	12	·	·	·
N#Cc1ccc(-c2ccc(C3[C@@H]4CN(C(=O)C5CC5)C[C@H]3N4)cc2)cc1 (stereo partly specified)	90*	98*	-11	·	·	·
COc1ccc(COc2cc(-c3cccc(OC)c3)nc3ccc(NC(=O)c4ccccc4)cc23)cc1	14	29	58*	3	8	8
CCCC#Cc1ccc([C@@H]2[C@@H](C#N)N(C(=O)C3CCCCC3)[C@@H]2CO)cc1	-4	27	14	·	·	·
COc1cc(NC(=O)COc2ccccc2Cl)ccc1NC(=O)c1cccs1	11	-47	-34	0	-40	9
COc1cc(CN2CC3(CCN(C(=O)CN4CCOCC4)CC3)c3c(n(C)c4cc(OC)ccc34)[C@@H]2CO)cc(OC)c1	-17	·	-1	·	·	·
C#CC(=O)N(c1cc(OC)ccc1OC)C(C(=O)NC1CCCC1)c1cccs1 (stereo unspecified)	·	·	·	73*	·	90*
Nc1nc(Sc2c([N+](=O)[O-])cc(C(F)(F)F)cc2[N+](=O)[O-])n[nH]1	-8	21	55*	-2	4	60
O=C(OCC(=O)N1CCN(C(=O)c2ccco2)CC1)c1cccc(S(=O)(=O)N2CCc3ccccc32)c1	15	101*	-5	4	50	32
Cc1ccc(/C=C/C(=O)c2ccc([N+](=O)[O-])o2)cc1	16	27	64*	·	·	·
O=C(Nc1ccccc1F)N1C[C@@H]2[C@H](c3ccccc31)[C@@H](CO)N2C(=O)Cc1ccccc1	-5	-54	-34	·	·	·
C[C@@H]1CCCCO[C@@H](CN(C)S(=O)(=O)c2ccccc2)[C@@H](C)CN([C@@H](C)CO)C(=O)c2cc(NC(=O)Nc3ccc(C(F)(F)F)cc3)ccc2O1	4	44	3	·	·	·
CC=Cc1ccc2n(c1=O)C[C@H]1[C@H](CO)[C@@H](C(=O)NCC3CC3)[C@@H]2N1Cc1ccccc1OC (mixture of isomers)	-25	·	-7	·	·	·
C[C@H]1CN([C@@H](C)CO)C(=O)c2cccc(NS(=O)(=O)c3ccc(F)cc3)c2O[C@@H]1CN(C)S(=O)(=O)c1ccc(F)cc1	24	0	-8	·	·	·
C[C@H](CO)N1C[C@H](C)[C@H](CN(C)S(=O)(=O)c2ccc(Cl)cc2)Oc2ccc(NC(=O)Nc3ccc4c(c3)OCO4)cc2CC1=O	13	·	61*	·	·	·
